Structures are written as SMILES. Inconclusive results are not listed. A call without a number means that no potency is given here. Calls of active or inactive are those of the source. Unless noted, calls follow the shape of the dose curve; as a rule, active = well fitted curve in the direction sought with a large enough effect in the repeat runs; inconclusive = weak or mixed curves; inactive = no such curve, though single readings can be large; an effect the other way counts as inactive or inconclusive.

Chain of Peroxisome proliferator-activated receptor gamma (Homo sapiens) (P37231 whole entry, looked up): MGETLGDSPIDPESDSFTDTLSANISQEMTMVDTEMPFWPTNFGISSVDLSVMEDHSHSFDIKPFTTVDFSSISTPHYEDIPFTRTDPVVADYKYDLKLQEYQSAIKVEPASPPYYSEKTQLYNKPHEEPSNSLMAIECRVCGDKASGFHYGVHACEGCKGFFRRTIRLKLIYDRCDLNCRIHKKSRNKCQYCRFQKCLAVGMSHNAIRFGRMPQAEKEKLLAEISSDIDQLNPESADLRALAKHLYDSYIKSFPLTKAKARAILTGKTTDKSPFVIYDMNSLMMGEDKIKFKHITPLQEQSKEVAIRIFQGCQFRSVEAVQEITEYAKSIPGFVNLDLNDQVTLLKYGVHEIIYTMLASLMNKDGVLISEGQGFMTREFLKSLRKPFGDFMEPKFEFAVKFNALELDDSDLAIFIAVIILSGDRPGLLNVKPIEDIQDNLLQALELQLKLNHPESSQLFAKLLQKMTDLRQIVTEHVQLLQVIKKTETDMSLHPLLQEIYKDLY
Chain of Aryl hydrocarbon receptor (Homo sapiens) (P35869 whole entry, looked up): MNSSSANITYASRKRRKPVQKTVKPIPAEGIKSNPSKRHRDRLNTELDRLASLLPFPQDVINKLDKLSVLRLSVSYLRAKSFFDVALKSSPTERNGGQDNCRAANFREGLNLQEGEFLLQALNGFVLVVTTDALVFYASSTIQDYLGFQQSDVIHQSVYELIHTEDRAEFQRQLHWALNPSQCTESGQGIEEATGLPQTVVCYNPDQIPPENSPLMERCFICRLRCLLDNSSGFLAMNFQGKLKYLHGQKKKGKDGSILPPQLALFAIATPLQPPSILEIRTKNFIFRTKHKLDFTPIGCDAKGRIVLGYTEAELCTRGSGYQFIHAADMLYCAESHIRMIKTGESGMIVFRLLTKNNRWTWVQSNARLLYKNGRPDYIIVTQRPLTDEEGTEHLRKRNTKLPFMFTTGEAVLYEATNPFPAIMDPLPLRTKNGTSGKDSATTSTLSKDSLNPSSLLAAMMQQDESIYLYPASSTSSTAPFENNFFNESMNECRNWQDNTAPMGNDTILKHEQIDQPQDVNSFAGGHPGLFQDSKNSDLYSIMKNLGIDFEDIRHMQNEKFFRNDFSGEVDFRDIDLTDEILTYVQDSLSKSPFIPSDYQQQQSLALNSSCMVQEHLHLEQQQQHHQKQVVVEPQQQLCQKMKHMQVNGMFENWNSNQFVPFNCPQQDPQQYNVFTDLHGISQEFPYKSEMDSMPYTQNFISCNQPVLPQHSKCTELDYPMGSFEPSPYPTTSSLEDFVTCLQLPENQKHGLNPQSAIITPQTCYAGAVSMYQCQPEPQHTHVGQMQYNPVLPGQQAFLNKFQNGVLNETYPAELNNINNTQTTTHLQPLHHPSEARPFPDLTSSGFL

The first assay deals with Aryl hydrocarbon receptor (Homo sapiens) (UniProt P35869). Briefly: qHTS assay to identify small molecule that activate the aryl hydrocarbon receptor (AhR) signaling pathway (AID 743085). Also: nearly all actives have a fitted effect of over 15% in size. Also: potency is read from the fitted curve at half-maximal effect.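 As to activation: HG2L7.5c1 human HepG2 liver cells with stably integrated DRE-driven firefly reporter.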 Particulars: HepG2 AhR-luc (HG2L7.5c1), luciferase, 24 h; series mostly up to 70.3 µM. The procedure, abridged:
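Luminescence read-out: ONE-Glo reagent, 30 min at room temperature, in HG2L7.5c1 HepG2 reporter cells treated 24 h at 37C. Viability was measured beforehand by CellTiter-Fluor fluorescence after 30 min at 37C.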
Turning to `O=NN1CCN(N=O)CC1`, the Potency entry is “inactive”.
As for `CCCCc1ccc(O)cc1`, the Potency entry is “inactive”.
The same measure, in the same setting: the value for `CN1C(=S)CN=C(c2ccccc2)c2cc(Cl)ccc21` was “inactive”.
Consider `C1CCC(C2CCCCC2)CC1`, for which the Potency entry was “inactive”.
Regarding `C#C[C@]1(O)C=C[C@H]2[C@@H]3CCC4=CC(=O)CC[C@@H]4[C@H]3CC[C@@]21CC`, the Potency result was “inactive”.
Turning to `CC(CC(C#N)(c1ccccc1)c1ccccc1)N(C)C` (stereo not given), the Potency result was “inactive”.
With `CCCCCCBr`, the Potency result was “inactive”.
Take `Nc1c(Br)cc([N+](=O)[O-])cc1[N+](=O)[O-]`: the Potency was 13.8 µM (active).
On the same count and under the same terms, the result for `Nc1cc(Cl)ccc1O` reads 29.6 µM (active).
The same measure, in the same setting: the value for `CCOc1nc(C(Cl)(Cl)Cl)ns1` was “inactive”; that for `C[C@H]1CCC[C@H](O)CCCCCc2cc(O)cc(O)c2C(=O)O1` was “inactive”; that for `CC(Cl)(Cl)[N+](=O)[O-]` was “inactive”.
As to `CC(COc1ccc(Oc2ccccc2)cc1)Oc1ccccn1` (stereo not given), the Potency entry was “inactive”.
Still for that read-out and setting: the value for `CC1(C(=O)Nc2ccc(O)c(Cl)c2Cl)CCCCC1` was “inactive”.
`N#CC(CCc1ccc(Cl)cc1)(Cn1cncn1)c1ccccc1` (stereo not given): the Potency result is “inactive”.
On the same count and under the same terms, the value for `O=C(Nc1ccccc1)N(Cc1ccc(Cl)cc1)C1CCCC1` was 54.5 µM (active); that for `CNC(=O)Oc1ccc(N(C)C)c(C)c1` was “inactive”.

Test system in another assay: not listed separately
Put plainly: qHTS assay to identify small molecule that activate the aryl hydrocarbon receptor (AhR) signaling pathway - cell viability counter screen (AID 743086).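 Also: HepG2 liver cells carrying the AhR DRE luciferase reporter; nearly all actives have a fitted effect of over 45% in size.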 Particulars: HepG2-AhR-luc viability, CellTiter-Fluor, 24 h; series mostly up to 70.3 µM. The procedure, abridged: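 HepG2-AhR-luc (HG2L7.5c1) cells, 4000/well, treated 24 h at 37 C with compound; viability measured as CellTiter-Fluor fluorescence after 30 min in the same wells as the luciferase read.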
On the technique in general: qHTS replaces the single test concentration by a dilution series.
As for `CCC(C)n1c(=O)[nH]c(C)c(Br)c1=O` (stereo not given), the compound was called inactive.
In the case of `C[N+](C)=CCl`, the call was inactive.
The same measure, in the same setting: the result for `CCOP(=S)(OCC)Oc1cc(-c2ccccc2)on1` reads “inactive”; that for `CC(C)(C)OC(=O)c1ncn2c1[C@@H]1CCCN1C(=O)c1c(Br)cccc1-2`, “inactive”.
`O=C(Cc1ccccc1)OCc1ccccc1`: the compound was classed as inactive.
As to `CCOC(=O)NC(=S)Nc1ccccc1NC(=S)NC(=O)OCC`, the result was inactive.
Regarding `COc1cc(OC)nc(Sc2cccc(Cl)c2C(=O)O)n1`, the compound was called inactive.
Turning to `CN1CCC(O)(c2ccc(F)cc2)C(C(=O)c2ccc(F)cc2)C1` (stereo not given), the outcome was inactive.
Take `CNC(=O)Oc1ccccc1C1OCCO1`: the result was inactive.
Same read-out and setting: the result for `O=[N+]([O-])c1ccc2c3c(cccc13)CC2` reads “inactive”; that for `BrCCCCCCBr`, “inactive”.
The same measure, in the same setting: the result for `CCN(CC)c1nc(C)cc(OP(=S)(OC)OC)n1` reads “inactive”; that for `CCNc1nc(NC(C)C)nc(OC)n1`, “inactive”; that for `CC1=NNC(=O)N(/N=C/c2cccnc2)C1`, “inactive”.
On the same count and under the same terms, the result for `CCCSP(=O)(OCC)Oc1ccc(Br)cc1Cl` (stereo not given) reads “inactive”.
For `CCOP(=S)(OCC)SCSP(=S)(OCC)OCC`, the result was inactive.
With `CCCCOC(=O)c1ccccc1C(=O)O`, the call was inactive.
With `Nc1cnn(-c2ccccc2)c(=O)c1Cl`, the call was inactive.
Still for that read-out and setting: the value for `CCCCOP(=O)(O)OCCCC` was “inactive”; that for `COP(N)(=S)Oc1ccccc1C(=O)OC(C)C` (stereo not given) was “inactive”.

The target in the next assay is Peroxisome proliferator-activated receptor gamma (Homo sapiens) (UniProt P37231). Briefly: qHTS assay to identify small molecule agonists of the peroxisome proliferator-activated receptor gamma (PPARg) signaling pathway (AID 743094; active = well fitted activation curve with a large enough effect in the signal ratio in the repeat runs, not every such curve was filed as active; the % refers to the signal ratio). Particulars: HEK293H PPARg-UAS-bla, beta-lactamase FRET ratio, 17 h; series mostly up to 57 µM. The procedure, abridged:
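Agonism was assessed in a beta-lactamase reporter system, HEK293H cells with a stably integrated UAS-bla construct under PPARg control; the 17 h treatment at 37C preceded a 1 h room-temperature FRET substrate read.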
With `CCC(C)n1c(=O)[nH]c(C)c(Br)c1=O` (stereo not given), the outcome was inactive.
`C[N+](C)=CCl`: the outcome was inactive.
Still for that read-out and setting: the value for `COc1cc(OC)nc(Sc2cccc(Cl)c2C(=O)O)n1` was “inactive”; that for `CN1CCC(O)(c2ccc(F)cc2)C(C(=O)c2ccc(F)cc2)C1` (stereo not given) was “inactive”; that for `O=[N+]([O-])c1ccc2c3c(cccc13)CC2` was “inactive”.
Still for that read-out and setting: the value for `BrCCCCCCBr` was “inactive”; that for `CCN(CC)c1nc(C)cc(OP(=S)(OC)OC)n1` was “inactive”; that for `CCNc1nc(NC(C)C)nc(OC)n1` was “inactive”.
As for `CC1=NNC(=O)N(/N=C/c2cccnc2)C1`, the result was inactive.
With `CCCSP(=O)(OCC)Oc1ccc(Br)cc1Cl` (stereo not given), the result was inactive.
The same measure, in the same setting: the value for `CCOP(=S)(OCC)SCSP(=S)(OCC)OCC` was “inactive”.
Consider `CCCCOC(=O)c1ccccc1C(=O)O`, for which the result was inactive.
Still for that read-out and setting: the value for `Nc1cnn(-c2ccccc2)c(=O)c1Cl` was “inactive”.
On the same count and under the same terms, the result for `CCCCOP(=O)(O)OCCCC` reads “inactive”; that for `COP(N)(=S)Oc1ccccc1C(=O)OC(C)C` (stereo not given), “inactive”.

The next assay shares this target. Put plainly: qHTS assay to identify small molecule antagonists of the peroxisome proliferator-activated receptor gamma (PPARg) signaling pathway (AID 743191; calls by dose curve; also: nearly all actives have a fitted effect of over 30% in size). The following applies: HEK293H PPARg-UAS-bla, beta-lactamase ratio, antagonist, 17 h; series mostly up to 62.6 µM. The procedure, abridged:
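GeneBLAzer PPARg UAS-bla HEK293H cells, 5 h post-plating, exposed to compounds 17 h at 37C. LiveBLAzer B/G FRET substrate added for 1 h at room temperature; beta-lactamase reporter read by fluorescence intensity.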
As for `CCC(C)n1c(=O)[nH]c(C)c(Br)c1=O` (stereo not given), the Potency entry was “inactive”.
Same read-out and setting: the value for `C[N+](C)=CCl` was “inactive”.
Consider `CCOP(=S)(OCC)Oc1cc(-c2ccccc2)on1`, for which the Potency result is “inactive”.
On to `CC(C)(C)OC(=O)c1ncn2c1[C@@H]1CCCN1C(=O)c1c(Br)cccc1-2`, for which the Potency result was “inactive”.
Take `O=C(Cc1ccccc1)OCc1ccccc1`: the Potency entry was “inactive”.
On the same count and under the same terms, the value for `CCOC(=O)NC(=S)Nc1ccccc1NC(=S)NC(=O)OCC` was “inactive”.
The same measure, in the same setting: the result for `COc1cc(OC)nc(Sc2cccc(Cl)c2C(=O)O)n1` reads “inactive”.
Same read-out and setting: the result for `CN1CCC(O)(c2ccc(F)cc2)C(C(=O)c2ccc(F)cc2)C1` (stereo not given) reads “inactive”.
Regarding `CCCCc1ccc(O)cc1`, the Potency entry was “inactive”.
On to `CN1C(=S)CN=C(c2ccccc2)c2cc(Cl)ccc21`, for which the Potency result was “inactive”.
On the same count and under the same terms, the value for `CNC(=O)Oc1ccccc1C1OCCO1` was “inactive”; that for `O=[N+]([O-])c1ccc2c3c(cccc13)CC2` was “inactive”.
On the same count and under the same terms, the result for `BrCCCCCCBr` reads “inactive”.
Take `CC(Cl)(Cl)[N+](=O)[O-]`: the Potency result is “inactive”.
In the case of `CC(COc1ccc(Oc2ccccc2)cc1)Oc1ccccn1` (stereo not given), the Potency entry was “inactive”.
Same read-out and setting: the value for `CC1(C(=O)Nc2ccc(O)c(Cl)c2Cl)CCCCC1` was “inactive”; that for `CCOP(=S)(OCC)SCSP(=S)(OCC)OCC` was “inactive”.
Still for that read-out and setting: the value for `CCCCOC(=O)c1ccccc1C(=O)O` was “inactive”; that for `COP(N)(=S)Oc1ccccc1C(=O)OC(C)C` (stereo not given) was “inactive”.

Test system in a further assay: not listed separately
Put plainly: qHTS assay to identify small molecule antagonists of the peroxisome proliferator-activated receptor gamma (PPARg) signaling pathway - cell viability counter screen (AID 743194). Also: nearly all actives have a fitted effect of over 55% in size. Also: potency is read from the fitted curve at half-maximal effect. The following applies: PPARg-bla HEK293H viability, CellTiter-Glo luminescence, 17 h; Potency: co-treated with 50 nM rosiglitazone; series mostly up to 62.6 µM. The procedure, abridged:
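Cytotoxicity counter screen in PPARg-bla HEK293H cells, same wells as reporter assay. Compounds plus 50 nM rosiglitazone (final) for 17 h at 37 C, then viability read by CellTiter-Glo luminescence.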
For the compound `CCC(C)n1c(=O)[nH]c(C)c(Br)c1=O` (stereo not given), the Potency entry is “inactive”.
Same read-out and setting: the result for `C[N+](C)=CCl` reads “inactive”; that for `CC(C)(C)OC(=O)c1ncn2c1[C@@H]1CCCN1C(=O)c1c(Br)cccc1-2`, “inactive”; that for `O=C(Cc1ccccc1)OCc1ccccc1`, “inactive”.
Same read-out and setting: the value for `CCOC(=O)NC(=S)Nc1ccccc1NC(=S)NC(=O)OCC` was “inactive”; that for `O=NN1CCN(N=O)CC1` was “inactive”; that for `CN1C(=S)CN=C(c2ccccc2)c2cc(Cl)ccc21` was “inactive”.
Same read-out and setting: the value for `C1CCC(C2CCCCC2)CC1` was “inactive”; that for `CC(CC(C#N)(c1ccccc1)c1ccccc1)N(C)C` (stereo not given) was “inactive”; that for `CCCCCCBr` was “inactive”.
Turning to `Nc1c(Br)cc([N+](=O)[O-])cc1[N+](=O)[O-]`, the Potency result was “inactive”.
As to `O=[N+]([O-])c1ccc2c3c(cccc13)CC2`, the Potency entry is “inactive”.
As to `BrCCCCCCBr`, the Potency entry is “inactive”.
On the same count and under the same terms, the value for `CCN(CC)c1nc(C)cc(OP(=S)(OC)OC)n1` was “inactive”; that for `CCOc1nc(C(Cl)(Cl)Cl)ns1` was “inactive”.
For the compound `CC(COc1ccc(Oc2ccccc2)cc1)Oc1ccccn1` (stereo not given), the Potency result is “inactive”.
Consider `CC1(C(=O)Nc2ccc(O)c(Cl)c2Cl)CCCCC1`, for which the Potency entry was “inactive”.
On the same count and under the same terms, the value for `CCNc1nc(NC(C)C)nc(OC)n1` was “inactive”; that for `CC1=NNC(=O)N(/N=C/c2cccnc2)C1` was “inactive”; that for `CCOP(=S)(OCC)SCSP(=S)(OCC)OCC` was “inactive”.
The same measure, in the same setting: the value for `CCCCOC(=O)c1ccccc1C(=O)O` was “inactive”; that for `Nc1cnn(-c2ccccc2)c(=O)c1Cl` was “inactive”.
`O=C(Nc1ccccc1)N(Cc1ccc(Cl)cc1)C1CCCC1`: the Potency was 21.9 µM (active).
Take `CNC(=O)Oc1ccc(N(C)C)c(C)c1`: the Potency entry is “inactive”.

These data come from PubChem BioAssay (Tox21).
